Potency and affinity values are given separately. Calls of active or inactive are those of the source.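 Rule for the calls: active = Loss of cell signal with fitted half-effect dose at or below twice the top valid tested dose; inconclusive = Poor fit, or flat fit from -70 to -30 percent; inactive = Half-effect above limit, rising signal, or flat within 30 percent.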
Experiment: HEK293T cell cytotoxicity, dose response, cytotoxicity control for HIV Vif inhibitor project, cherry-picks (AID 652208)
Settings: HEK293T viability, CellTiter-Glo luminescence, 24 h; series mostly up to 26 µM

Compound	outcome
Cc1nnc(NC(=O)Cn2nc(C)c3ccccc3c2=O)s1	inactive
Cc1cccc2cc(CN(CC3CCCO3)C(=O)NC3CCCCC3)c(=O)[nH]c12 (stereo not drawn)	inactive
CCC(=O)Nc1ccc(-c2cc3ccccc3oc2=O)cc1	inactive
S=C(NC1CC1)N1CCc2ccccc2C1	inactive
Cc1nn(C)cc1CN(C)Cc1ccc(OCC(O)CN2CCCCC2)cc1 (stereo not drawn)	inactive
CCOC(=O)C1CCCN(CC(=O)Nc2c(C(=O)OC)[nH]c3ccc(Cl)cc23)C1 (stereo not drawn)	inactive
Cc1nnc2ccc(-c3cccc(NS(=O)(=O)c4ccccc4Cl)c3)nn12	inactive
COc1ccc(CCNC(=O)[C@@H](NC(N)=O)C(C)C)cc1	inactive
O=S(=O)(Nn1cnnc1)c1ccccc1	inactive
CN(Cc1ccccc1)C(=O)CCC1CCN(C(=O)c2ccco2)CC1	inactive
Cc1ccnc(SCC(=O)n2c3c(c4ccccc42)CC(C)CC3)n1 (stereo not drawn)	inactive
Oc1ccc(-c2nc(-c3ccc(O)c(O)c3)cs2)cc1	inactive
CC(C)CC(=O)Nc1ccc(-c2nnn(CC(=O)NCc3ccco3)n2)cc1	inactive
COc1cc2[nH]c(=O)n(CCCC(=O)NC3CCCCC3)c(=O)c2cc1OC	inactive
O=C(C1COc2ccccc2O1)N1CCN(Cc2ccc3c(c2)OCO3)CC1 (stereo not drawn)	inactive
COc1ccccc1-c1cccc2nccn12	inactive
CCOC(=O)C1(Cc2cccc(OC)c2)CCN(CCO)CC1	inactive
O=C(O)/C=C/C(=O)Nc1cccc(C(F)(F)F)c1	inactive
Cc1ccc(S(=O)(=O)NC(=O)Nn2c(C)nnc2C)cc1	inactive

Compound	outcome
O=C(NC1CCCc2ccccc21)c1ccccc1Br (stereo not drawn)	inactive
COc1ccc(CC(NC(C)=O)C(=O)NC2CCN(C(=O)c3ccccc3F)CC2)cc1 (stereo not drawn)	inactive
CCOC(=O)Nc1ccc(NCc2ccc(F)cc2)nc1N	inactive
CCc1nnc(NC(=O)c2sc3nc4cc(C)ccc4cc3c2N)s1	inactive
CN(C)c1ccc(/C=C/C(=O)c2ccc3c(c2)OCO3)cc1	inactive
CC(=O)Nc1ccc(-c2ccnc3c2CC(C(=O)NCc2ccccc2)O3)cc1 (stereo not drawn)	inactive
Cc1nc(SCC(=O)N2CCCC2=O)nc(C)c1C	inactive
COc1ccc(NC(=O)C2(C)Cc3c(-c4cccc(NC(C)=O)c4)ccnc3O2)cn1 (stereo not drawn)	inactive
CCN(CC)c1ccc2cc(C(N)=O)c(=O)oc2c1	inactive
COc1ccccc1C(C)NC(=O)Cc1ccsc1 (stereo not drawn)	inactive
O=C(NCc1ccc(OC(F)(F)F)cc1)c1cccc2c1C(=O)c1ccc(N3CCCCC3)cc1S2(=O)=O	inactive
COc1cc(-c2cc(=O)c3c(O)c(OC)c(OC)c(O)c3o2)ccc1O	inactive
O=C(NCC1CC1)NC(=O)c1c(F)cccc1Cl	inactive
COCCNC(=O)c1nn2c(C(F)(F)F)cc(-c3ccccc3)nc2c1Cl	inactive
COCc1cc(C)nc(SCC(=O)Nc2cccc3cccnc23)c1C#N	inactive
CCNC(=O)[C@H]1O[C@@H](n2cnc3c(N)nc(NCCc4ccc(CCC(=O)O)cc4)nc32)[C@H](O)[C@@H]1O	inactive
Cc1ccc(N(C)S(=O)(=O)c2ccc(-c3ccc(=O)[nH]n3)s2)cc1C	inactive
CN(C)c1ccc(C(O)Cc2nc3ccccc3n2C)cc1 (stereo not drawn)	inactive
Cc1cccc(C)c1NC(=O)COc1ccc2c(C)c(Cc3ccccc3)c(=O)oc2c1C	inactive

Source: PubChem BioAssay AID652208 (Broad Institute, 2013)
